Source: PubChem
Only some compounds are listed: those with a hit (about 10% of all), similar ones and a draw of the others.
Luciferase inh: Firefly luciferase inhibition profiling of diverse chemical library using quantitative high-throughput screening; Luciferin 4-monooxygenase (Photinus pyralis), P08659; purified P. pyralis luciferase, luminescence, biochemical; Potency, µM (titrated, usually from 115 µM), actives largely listed as inhibitors; actives 2.5% (n = 76,000); also: % is scaled to controls: 0 for no effect and ±100 for the full control effect; nearly all actives have a fitted effect of over 65% in size
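Purified P. pyralis luciferase (10nM final) in 50mM Tris acetate pH 7.5, 10mM Mg acetate, 0.01% Tween-20, 0.05% BSA with 10uM D-luciferin and 10uM ATP. Compounds titrated qHTS. Luminescence imaged on CCD.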
GPT2 inhibitor: Primary qHTS assay for inhibitors of Glutamate pyruvate transaminase 2 (GPT2) | Alanine aminotransferase 2 (Homo sapiens), Q8TD30 | Recombinant GPT2, coupled pyruvate oxidase/HRP Amplex Red fluorescence | Potency, µM (top dose mostly 57.7 µM), without a hit: at the highest dose activity change, negative = inhibition, usual class: inhibitors | actives 0.25% (n = 100,000); also: % is scaled to controls: 0 for no effect and ±100 for the full control effect; nearly all actives have a fitted effect of over 60% in size
Target sequence (Q8TD30 whole entry, looked up): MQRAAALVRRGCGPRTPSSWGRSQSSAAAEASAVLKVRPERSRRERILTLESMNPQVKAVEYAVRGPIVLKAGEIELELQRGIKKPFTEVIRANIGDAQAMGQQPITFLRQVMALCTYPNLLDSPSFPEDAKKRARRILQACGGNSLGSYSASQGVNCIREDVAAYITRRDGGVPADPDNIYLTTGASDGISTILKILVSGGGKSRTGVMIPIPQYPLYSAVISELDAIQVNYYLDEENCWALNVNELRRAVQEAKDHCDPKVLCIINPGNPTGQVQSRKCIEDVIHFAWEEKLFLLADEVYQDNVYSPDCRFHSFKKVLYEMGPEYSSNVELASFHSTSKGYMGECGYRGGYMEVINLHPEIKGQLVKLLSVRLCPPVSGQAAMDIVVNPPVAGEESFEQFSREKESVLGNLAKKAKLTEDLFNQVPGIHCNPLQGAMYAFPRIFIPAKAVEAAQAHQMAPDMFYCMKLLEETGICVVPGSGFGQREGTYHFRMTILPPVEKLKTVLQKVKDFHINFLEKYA
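Inhibition is scored from Amplex Red fluorescence generated when pyruvate oxidase and HRP act on pyruvate released by GPT2. Reactions contain 10ng/uL enzyme, 250uM a-KG and 2mM L-alanine and run 30 min at room temperature.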
hNpr1 antagonist: Natriuretic polypeptide receptor (hNpr1) antagonism - Primary qHTS | Atrial natriuretic peptide receptor 1 (Homo sapiens), P16066 | HEK293 hNpr1 GloSensor cGMP, ANP-stimulated luminescence | Potency, µM (titrated, usually from 46.3 µM), inactives show at the top dose activity change, negative = inhibition, actives largely listed as inhibitors | actives 1.6% (n = 76,000) | AID 1347048, 2019; calls by dose curve; also: % is scaled to controls: 0 for no effect and ±100 for the full control effect; nearly all actives have a fitted effect of over 60% in size
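HEK293 cells stably expressing human Npr1 and cGMP GloSensor pGS-40F, loaded 2 h with 2% GloSensor reagent, given compound 30 min at room temperature. Luminescence read before and 20 min after 0.1 nM hNppA.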
NIH3T3 tox: Cytotoxic Profiling in NIH 3T3 Cell Line of Diverse Libraries Using Quantitative High-Throughput Screening | Potency, µM (titrated, usually from 96.7 µM), without a hit: at the highest dose activity change, negative = cytotoxicity, usual class: inhibitors | actives 4.3% (n = 94,000) | NIH 3T3 viability, CellTiter-Glo ATP luminescence, 48-72 h; also: % is scaled to controls: 0 for no effect and ±100 for the full control effect; nearly all actives have a fitted effect of over 55% in size
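Cytotoxicity was measured by CellTiter-Glo ATP luminescence after 48 or 72 h compound exposure at 37 °C. Mouse NIH 3T3 fibroblasts were seeded at 400 cells/well and dosed by 23 nL pin transfer.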
HEK293 tox: Cytotoxic Profiling in HEK 293 Cell Line of Diverse Libraries Using Quantitative High-Throughput Screening. HEK 293 viability, ATP luminescence (CellTiter-Glo), 48-72 h. Potency, µM (doses to about 115 µM), for the others: at the highest dose activity change, negative = cytotoxicity, actives largely listed as inhibitors. actives 6.6% (n = 94,000). AID 1345083, 2018; also: % is scaled to controls: 0 for no effect and ±100 for the full control effect; nearly all actives have a fitted effect of over 60% in size
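qHTS cytotoxicity; HEK 293, 250 cells/well; compound pinned; 48 or 72 hr, 37 degree Celsius, 5% CO2, 95% humidity; CellTiter-Glo, 10 min RT; luminescence (ATP).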
Npr1 antag conf: Natriuretic polypeptide receptor (hNpr1) antagonism - Confirmation. shares compounds with hNpr1 antagonist. HEK293 hNpr1 cGMP GloSensor luminescence, ANP-stimulated. Potency, µM (doses to about 57.6 µM), without a hit: at the top dose activity change, negative = inhibition, hits mostly inhibitors. actives 76% (n = 1,400). AID 1347044, 2019; calls by dose curve; also: nearly all actives have a fitted effect of over 70% in size
Npr2 selectivity: Natriuretic polypeptide receptor (hNpr2) antagonism - Subtype selectivity assay. shares compounds with hNpr1 antagonist. HEK293 hNpr2 GloSensor cGMP luminescence, CNP-stimulated. Potency, µM (titrated, usually from 57.6 µM), for inactives: at the top dose activity change, negative = inhibition, hits mostly inhibitors. actives 67% (n = 1,400). AID 1347046, 2019; calls by dose curve; also: nearly all actives have a fitted effect of over 70% in size
FLuc inh counter: Natriuretic polypeptide receptor (hNpr1) antagonism - Confirmation firefly luciferase (FLuc) inhibition counterscreen; shares compounds with hNpr1 antagonist; purified FLuc enzyme, luminescence, Km substrate; Potency, µM (highest dose often 57.6 µM), without a hit: at the highest dose activity change, negative = inhibition, most hits filed as inhibitors; actives 0.7% (n = 1,400); AID 1347047, 2019; also: 0% is about no effect
GloSensor ctrl: Natriuretic polypeptide receptor (hNpr1) antagonism - Counterscreen GloSensor control cell line | shares compounds with hNpr1 antagonist | HEK293 GloSensor cGMP, SNP-stimulated, luminescence | Potency, µM (series often up to 57.6 µM), for inactives: at the top dose activity change, negative = inhibition, most hits filed as inhibitors | actives 69% (n = 1,400); calls by dose curve; also: % is scaled to controls: 0 for no effect and ±100 for the full control effect; nearly all actives have a fitted effect of over 70% in size
Starred values were filed as active, the others as inactive; i = inactive; ? = inconclusive; · = no result given; [ ] = remark or other dose. Unless noted, calls follow the shape of the dose curve; as a rule, active = well fitted curve in the direction sought with a large enough effect; inconclusive = small, poorly fitted or top-dose-only effect, or another doubt; inactive = no such curve, though single readings can be large; an effect the other way counts as inactive or inconclusive. Potency is read from the fitted curve at half-maximal effect.

SMILES | Luciferase inh | GPT2 inhibitor | hNpr1 antagonist | NIH3T3 tox | HEK293 tox | Npr1 antag conf | Npr2 selectivity | FLuc inh counter | GloSensor ctrl
C=C1CC[C@@H]2[C@@](C)(CO[C@@H]3O[C@H](CO)C(O)[C@H](O)C3O)[C@H](O)CC[C@@]2(C)[C@@H]1CC/C(C)=C/CO (some centres undefined) | · | i | · | · | · | · | · | · | ·
CCOc1cccc(CNC(=O)c2c(OCC3CC3)cc(=O)n3c2CCCCC3)c1 | i | i | -0.5% | ? | ? | · | · | · | ·
O=c1[nH]n(CCn2cc(C3CCCNC3)nn2)c(=O)c2ccccc12 (centres undefined) | i | -30.8% | 4.2% | i | -7.4% | · | · | · | ·
COCCC(=O)N1CCC2(CC1)C(OC)CN2c1cccc(F)c1 (centres undefined) | i | i | 0.7% | 2.4% | 3.9% | · | · | · | ·
Cc1cccc(-c2cnc3[nH]cc(CC(=O)N4CCOCC4)c3c2)c1 | i | 0.2%[88.5 µM] | 12.6µM* | ? | ? | 12.5µM* | 25µM* | -20.7%[86.2 µM] | 9.94µM*
COc1ccc(NC(=O)Cn2c(N(C)Cc3ccccc3)nc(C)cc2=O)cc1 | i | i | 11.2µM* | ? | 44.7µM* | 19.3µM* | ? | -2.2% | 15.3µM*
Cc1ccc(C(=O)N[C@H]2CO[C@H]3[C@@H]2OC[C@@H]3Nc2nccc(-c3cccs3)n2)cc1 | i | 0.4%[88.5 µM] | -5.2%[70.6 µM] | -16.4%[174 µM] | -3.4%[172 µM] | · | · | · | ·
O=C(c1cccc(F)c1)N1CC(Oc2ccc(-c3noc(C4CCOCC4)n3)cc2)C1 | i | 2.1% | 6.31µM* | ? | ? | 4.32µM* | 5.44µM* | -6.2% | 3.43µM*
Cc1cnc(C(=O)N2CC(Oc3ccc(-c4nc(-c5ccccc5)no4)cc3)C2)cn1 | i | i | -12.6% | -21.3% | -23.1% | · | · | · | ·
CCCc1ccc(S(=O)(=O)N(C)CC2CCOCC2)cc1 | i | i | ? | ? | ? | 24.3µM* | ? | 3.0% | 19.3µM*
COc1ccc(-c2cc(N3CCC(NC(=O)Cc4ccccc4C)CC3)n[nH]2)cc1 | i | i | -14.3% | ? | ? | · | · | · | ·
CC1=NS(=O)(=O)N(C)C=C1C(=O)OCc1noc(-c2ccccc2C)n1 | i | i | 10µM* | ? | ? | 10.9µM* | 17.2µM* | -11.3% | 10.9µM*
